The results in this text go back to PubChem BioAssay (NCI).

About 83,000 compounds went through this panel and 20% of them were active in at least one assay; those are over-represented in the sample as a whole.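 Assay: single dose, 48 h. Readout: percent growth (0 = no net growth; negative = cell death). Active: <10.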 The source made the active and inactive calls.

The subject of one assay is A549/ATCC NSCLC. As to the kind of experiment: NCI-60 one-dose screen, 48 h (100 = growth as untreated, 0 = no growth, -100 = all killed). The note with it: 10 µM unless noted.
Take `COc1ccc(C2=Nc3c/c(=C\c4c(O)[nH]c5cc(Cl)ccc45)ccc3=N2)cc1`: the growth was 74.9% (inactive). Consider `CCCCCCCCCCCCCCCCCCOc1ccccc1CC(=O)NCC[N+]1(C)CCOCC1`, for which the growth was 55.6% (inactive). As for `Cc1ccc(-c2cc(C(=O)N3N=C(c4ccc(N)cc4)CC3c3ccc(Cl)cc3)c3ccccc3n2)cc1` (configuration not stated), the growth is 21.4% (inactive). For `O=C(CN1C(=O)/C(=C/c2ccco2)SC1=S)NCCc1c[nH]c2ccc(F)cc12`, the growth was 102% (inactive). Same read-out and setting: to `CCN(CC)CCN(CCN(CC)CC)c1ccccc1` belongs 93.1% (inactive); to `COc1cc(C(=O)C(=O)c2cc(OC)c(O)c(OC)c2)cc(OC)c1O`, 99.5% (inactive); to `O=C(/C=C/c1ccc(Br)cc1)c1ccc(-n2cc(CN3CCN(c4cc5c(cc4F)c(=O)c(C(=O)O)cn5C4CC4)CC3)nn2)cc1`, 87.3% (inactive).

Another assay deals with 786-0 renal. Described as above. The settings on record: 10 µM unless noted.
Regarding `Fc1ccc(COc2ccc(Nc3ncnc4sc5c(c34)CCCC5)cc2)cc1`, the growth was 94.6% (inactive). Same read-out and setting: then `COc1cc(C2Cc3ncccc3-c3[nH]c(=O)c4cccnc4c32)cc(OC)c1OC` (configuration not stated), with 33% (inactive). On the same count and under the same terms, to `O=C(c1ccc(Cl)cc1Cl)N1c2ccccc2Sc2ccccc21` belongs 67% (inactive); to `O=C(N/N=C/c1ccc([N+](=O)[O-])cc1)c1ccc2nc(-c3ccc(Cl)cc3)[nH]c2c1`, 49% (inactive). Same read-out and setting: then `O=C(NCc1ccccc1O)c1cccc2ccccc12`, with 72.7% (inactive); and `CC1=C(C(=O)n2c3ccccc3c3ccccc32)C(c2cccc([N+](=O)[O-])c2)C(C(=O)n2c3ccccc3c3ccccc32)=C(C)N1`, with 103% (inactive). Consider `COc1ccc(/C=C/C(=O)c2ccc(NC(=O)CSc3nnc(-c4cc(-c5ccccc5)nc5ccccc45)n3-c3ccccc3)cc2)cc1`, for which the growth was 95.4% (inactive). `Cn1cc(-c2nc(-c3c[nH]c4ccncc34)cs2)c2cc(Br)ccc21`: the growth is -78.5% (active).

As to `C#Cc1cccc(Oc2ccc(NC(=O)CCl)cc2)c1`, the growth is 74.8% [8.25 µM] (inactive). With `CC1(C)CC[C@]2(C(=O)N3CCOCC3)CC[C@]3(C)C(=CC[C@@H]4[C@@]5(C)C/C(=C/c6ccncc6)C(=O)C(C)(C)[C@@H]5CC[C@]43C)[C@@H]2C1`, the growth was 26.2% (inactive). Take `CC(C)c1ccc(NC(=O)Nc2ccc(NC(=O)c3ccccc3N)cc2)cc1`: the growth was 8.19% (active). `Cc1cc(C(=O)Nc2cc(Nc3ncccc3-c3ncnc4nc[nH]c34)ccc2F)cc(C(F)(F)F)c1`: the growth was 63.5% (inactive). Same read-out and setting: then `COc1cc2c3c(n(CCCCNCCCn4c5c(c6cc(OC)c(OC)cc6c4=O)C(=O)c4cc6c(cc4-5)OCO6)c(=O)c2cc1OC)-c1cc2c(cc1C3=O)OCO2`, with 109% (inactive).

With `CNC(=O)c1c(NC(=O)c2ccc(C(C)(C)C)cc2)sc2c(CN(C)C)c(O)ccc12`, the growth was -76.9% (active).

Turning to `CCCCn1sc(=O)n(Cc2ccc(CNC(=O)OCc3ccc4c(Cl)cc(Cl)c(O)c4n3)cc2)c1=O`, the growth was 67.9% (inactive).

Regarding `O=C1Nc2ccc(F)cc2/C1=N/c1nnc(Sc2ccccc2)s1`, the growth is 105% (inactive). Same read-out and setting: then `N#Cc1c(N2CCOCC2)nc(=S)[nH]c1-c1ccccc1`, with 82.9% (inactive).

As for `O=C(CSc1nnc2sc(Nc3cccc(Cl)c3)nn12)c1ccc(F)cc1`, the growth is 91.4% (inactive). The same measure, in the same setting: to `C=C(CO)[C@@H]1CC[C@]2(COC3CCCCO3)CC[C@]3(C)[C@H](CC[C@@H]4[C@@]5(C)C=C(C=O)C(=O)C(C)(C)[C@@H]5CC[C@]43C)[C@@H]12` (some centres not stated) belongs -91.2% (active); to `COc1ccc(-c2cc(C(=O)N3N=C(c4ccc(N)cc4)CC3c3ccccc3)c3ccccc3n2)cc1` (configuration not stated), 37.3% (inactive). Same read-out and setting: to `COc1ccc(-c2cc(-c3cc(OC)c(OC)c(OC)c3)c(C#N)c(=O)n2CCCCCC(=O)NO)cc1` belongs 101% (inactive); to `Cn1ccnc1C(=O)/C=C/c1ccc(C(=O)Nc2ccc(F)cc2)cc1`, -35.2% (active); to `C=C1C(=O)O[C@H]2[C@H]1CC/C(COC(=O)NCCCCCCCCNC(=O)OC/C1=C/CC[C@@]3(C)O[C@H]3[C@H]3OC(=O)C(=C)[C@@H]3CC1)=C\CC[C@@]1(C)O[C@@H]21`, -89.9% (active).

With `C/C(C=O)=C\c1ccc2c(c1)OCO2`, the growth was 107% (inactive). As to `COc1cccc(/C=C/C(=O)c2cc3c(N)c(C(=O)Nc4cccc(Cl)c4C)sc3nc2C)c1`, the growth is -43.8% (active). Take `COC(=O)/C=C1/SC(=Nc2cccc(Cl)c2)N(CCc2c[nH]c3ccc(O)cc23)C1=O`: the growth is 19.1% (inactive). With `CCC/C(=N\NC(N)=O)C(OC)OC`, the growth is 99.4% (inactive).

As for `COc1ccc2cc(Cn3cc[n+](Cc4ccc5ccccc5c4)c3)ccc2c1`, the growth was 51% (inactive).

On to `Cn1c(=O)c2c(c3ccccc31)OC(N)=C(C#N)C21C(=O)c2ccccc2C1=O`, for which the growth is 95.1% (inactive). In the case of `CN1CCN(c2ccc3c(c2)nc(NNC(=O)c2cnccn2)c2cccn23)CC1`, the growth is 17.6% (inactive). The same measure, in the same setting: to `Cc1cc(C)c(-c2c(O)c(Br)c(-c3c(C)cc(C)c(Br)c3C)c(O)c2Br)c(C)c1Br` belongs 24.8% (inactive); to `CCN(CC)S(=O)(=O)c1ccc(S(=O)(=O)N2CCC[C@@H](C(=O)N3CCN(C(=O)OC(C)(C)C)CC3)C2)cc1`, 92.8% (inactive). Same read-out and setting: to `O=C1/C=C/[C@@H](O)[C@@H]2C[C@@H](O)C[C@H]2/C=C/CCC[C@H](CCOCc2ccccc2)O1` belongs -51% (active); to `COc1ccc(C2=Nc3c/c(=C\c4c(O)[nH]c5cc(Cl)ccc45)ccc3=N2)cc1`, 90.8% (inactive); to `CCCCCCCCCCCCCCCCCCOc1ccccc1CC(=O)NCC[N+]1(C)CCOCC1`, 2.4% (active).

`Cc1ccc(-c2cc(C(=O)N3N=C(c4ccc(N)cc4)CC3c3ccc(Cl)cc3)c3ccccc3n2)cc1` (configuration not stated): the growth was 24.3% (inactive). As to `O=C(CN1C(=O)/C(=C/c2ccco2)SC1=S)NCCc1c[nH]c2ccc(F)cc12`, the growth is 104% (inactive). As to `CCN(CC)CCN(CCN(CC)CC)c1ccccc1`, the growth was 67.4% (inactive). The same measure, in the same setting: then `COc1cc(C(=O)C(=O)c2cc(OC)c(O)c(OC)c2)cc(OC)c1O`, with 103% (inactive); and `O=C(/C=C/c1ccc(Br)cc1)c1ccc(-n2cc(CN3CCN(c4cc5c(cc4F)c(=O)c(C(=O)O)cn5C4CC4)CC3)nn2)cc1`, with 76.7% (inactive).
